Hits are enriched below; roughly 3.4% of the tested compounds scored in any of these assays.
TEAD-YAP block – TEAD-YAP interaction inhibition, primary screen, TEAD-YAP interaction inhibitor project, luminescence, HEK-TIYL cells; 640,000 tested, 1.4% active; inhibition, % at 9.12 µM; TEAD-Gal4/YAP UAS-luciferase luminescence; AID 1259422, 2018; in the data active means inhibition above about 32%;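 further: 0% = median of test compound wells and 100% = reference inhibitor wells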
MITF inh – MITF inhibitors, primary screen, biochemical, AlphaScreen, human | Microphthalmia-associated transcription factor (Homo sapiens), O75030 | inhibition, % at 2.6 µM | 650,000 tested, 0.91% active | AlphaScreen MITF homodimerization, bead proximity signal; in the data active means inhibition above about 50%;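 further: 0% = vehicle wells with protein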
GPR151 activ – activators of human GPR151, primary screen, cell-based, PathHunter beta-arrestin, luminescence. G-protein coupled receptor 151 (Homo sapiens), Q8TDV0. PathHunter beta-arrestin GPR151 cells. activation, % at 11.2 µM. 650,000 tested, 1% active. AID 1508602, 2020; in the data active means activation above about 4.9%;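 further: 0% = median of compound wells and 100% = cells with positive control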
Target sequence (Q8TDV0 whole entry, looked up): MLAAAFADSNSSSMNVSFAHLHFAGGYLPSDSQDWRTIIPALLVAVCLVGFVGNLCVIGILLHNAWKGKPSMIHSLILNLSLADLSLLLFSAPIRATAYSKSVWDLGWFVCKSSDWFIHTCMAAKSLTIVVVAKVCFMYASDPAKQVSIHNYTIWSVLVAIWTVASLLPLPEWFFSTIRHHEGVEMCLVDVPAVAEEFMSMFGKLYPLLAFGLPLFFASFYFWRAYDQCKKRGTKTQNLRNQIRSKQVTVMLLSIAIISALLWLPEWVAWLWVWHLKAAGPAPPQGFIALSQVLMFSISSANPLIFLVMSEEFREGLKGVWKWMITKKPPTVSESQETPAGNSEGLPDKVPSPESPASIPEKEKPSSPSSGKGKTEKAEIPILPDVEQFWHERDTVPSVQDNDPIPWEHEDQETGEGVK
FBW7 activator – FBW7 E3 ligase activators, primary screen, biochemical, AlphaScreen, human. F-box/WD repeat-containing protein 7 (Homo sapiens), Q969H0. 650,000 tested, 0.13% active. normalized activity (activation), % at 26.1 µM. AlphaScreen FBW7–phospho-cyclin E peptide binding, activator screen; in the data active means normalized activity above about 1.9%;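 further: purified mutant Fbw7 with reduced substrate affinity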
* hit, by the source's call; . = no result given.

SMILES	TEAD-YAP block	MITF inh	GPR151 activ	FBW7 activator
CCOC(=O)CSC1=C(C#N)C(c2cccc(Cl)c2)CC(=O)N1 (stereo not drawn)	66*	7	-1	0
Cc1ccc(C)c(OC2=NS(=O)(=O)c3cc([N+](=O)[O-])ccc32)c1	0	-3	3	0
COc1cc(C2C(C#N)=C(N)N(c3ccc(C)cc3)C3=C2C(=O)CCC3)cc(OC)c1OC (stereo not drawn)	61*	10	-1	0
Cc1cccc(N2CCN(C(=O)c3ccc(N4CCCC4=O)cc3)CC2C)c1 (stereo not drawn)	-2	-2	0	0
COc1cc2nc(CN3c4ccccc4CC3C)[nH]c(=O)c2cc1OC (stereo not drawn)	48*	1	1	0
Cc1cc(Cl)ccc1OCC(=O)Nc1sc2c(c1C(N)=O)CCC(C)C2 (stereo not drawn)	6	11	-1	1
O=C(N/N=C/c1cccc(O)c1)c1cnccn1	-6	-2	-5	0
CC(C)(C)n1nc2c(c1NC(=O)C1(c3ccc(Cl)cc3)CCCC1)CS(=O)(=O)C2	.	5	-1	.
O=S1(=O)c2cccc3cccc(c23)N1Cc1cccc(Cl)c1	-16	8	1	2.1*
CCOc1ccc(-c2[nH]nc3c2C(c2ccc(OCc4c(F)cccc4Cl)cc2)C(C#N)=C(N)O3)cc1OC (stereo not drawn)	-11	5	0	0
COCC(C)n1c(C)cc(C(=O)COC(=O)c2cccc(C)c2C)c1C (stereo not drawn)	46*	7	0	0
NC(=O)c1c(NC(=O)c2cc3ccccc3o2)sc2c1CCCC2	46*	-14	-5	0
Fc1ccc(-n2ncc3c(N4CCCCCC4)ncnc32)cc1	28	8	2	1
COc1ccc(-c2nc(N)n(C(=O)c3ccccc3OC)n2)cc1	40*	9	1	0
COc1ccc(C(=O)Nc2cnc(NC(=O)c3ccccc3)cc2C)cc1	45*	-8	-2	0
Oc1c(C(Nc2ccccn2)c2ccc3c(c2)OCO3)ccc2cccnc12 (stereo not drawn)	87*	22	0	-1
COc1cc(NC(=S)NC(=O)/C=C/c2ccco2)ccc1NC(=O)c1ccco1	49*	29	3	1
Nc1ccc2nc(-c3ccccc3)sc2c1	85*	10	-8	2.7*
CC(C)COC(=O)c1cccc(NC(=O)Cc2ccccc2)c1	-37	-9	1	0
COc1ccc(C2Oc3c(OC)cccc3C3CC(c4ccc(C)o4)=NN32)cc1 (stereo not drawn)	40*	11	1	0
CN(c1ccccc1)c1ccc(/C=C/[N+](=O)[O-])cc1	34*	-7	-1	0
Cc1cc(Cl)c(OCCCn2cncn2)c(Br)c1	0	4	0	0
O=C(NN1C(=O)C2C3C=CC(C3)C2C1=O)c1ccncc1 (stereo not drawn)	-7	1	-1	0
COc1ccc(-c2cnnc(NCc3cnc(C)cn3)n2)cc1	0	8	1	0
O=[N+]([O-])c1ccc(S(=O)(=O)Nc2cccc3ccccc23)cc1	12	17	0	0
SMILES	TEAD-YAP block	MITF inh	GPR151 activ	FBW7 activator
CCOC(=O)CSc1nc2c(sc(=S)n2Cc2ccccc2)c(=O)n1-c1cccc(Cl)c1	10	3	0	0
Clc1ccc(-n2ncc3c(N4CCCC4)ncnc32)cc1	35*	-3	3	0
COc1ccc(C2CC(=O)c3c([nH]c(C(=O)OCCSC)c3C)C2)cc1OC (stereo not drawn)	44*	18	2	0
CC(=O)c1c(C)nn(CC(O)COc2ccc(C(=O)c3ccc(Cl)cc3)cc2)c1C (stereo not drawn)	40*	-23	1	0
CCOC(=O)N1CCN(c2ncnc3c2c(-c2ccccc2)cn3-c2ccc(Br)cc2)CC1	6	4	-1	0
CCOC(=O)c1c(NC(=O)c2ccc(S(=O)(=O)N3CCCc4ccccc43)cc2)sc2c1CC(C)(C)NC2(C)C	9	5	-1	0
O=S(=O)(NCc1ccncc1)c1ccc(Br)cc1Br	32*	5	1	0
Cc1sc(NC(=O)COc2ccccc2)c(C(N)=O)c1-c1ccccc1	75*	4	0	0
Cn1cc(-c2ccnc(NC(=O)Cc3ccc4c(c3)OCO4)c2)cn1	34*	2	1	-1
O=C(COc1ccccc1-c1ccccc1)N/N=C/c1ccncc1	52*	15	-2	1
COc1ccc(OCC(=O)NNC(C)=O)cc1	3	-6	0	0
COc1ccc(-n2c(=O)[nH]c3nc(-c4cn[nH]c4)cnc32)c(C)c1	12	8	0	0
C[C@H](NC(=O)c1ccco1)C(=O)Nc1nccs1	-7	11	1	0
CC(C)Cc1ccc(S(=O)(=O)Nc2ccc3c(c2)n(C)c(=O)n3C)cc1	33*	1	1	0
CC(Oc1ccc2c(c1)OCO2)C(=O)NNC(=O)Nc1cccc(C(F)(F)F)c1 (stereo not drawn)	10	11	4	1
CCN(CC)Cc1c(C(=O)N/N=C/c2ccc(O)c([N+](=O)[O-])c2)nnn1-c1nonc1N	12	75*	-1	0
CC(C)n1c(Nc2ccccn2)nc2c(Nc3ccc(Oc4ccccc4)cc3)ncnc21	56*	1	1	0
CCOc1ccc(NCc2ccc(O)c3ncccc23)cc1	11	62*	0	-1
CC(=O)c1cccc(NC(=O)C2CCCN(c3ccc(-c4ccccc4)nn3)C2)c1 (stereo not drawn)	-22	10	-1	0
O=C1NC(c2ccccc2)=N/C1=C/c1ccccc1	-12	-6	-1	0
CC(=O)OC(=C(Cl)Cl)c1ccc(C(OC(C)=O)=C(Cl)Cl)cc1	42*	-1	4	0
CCOc1ccccc1CN1CCN(Cc2ccc(OC)cc2)CC1CCO (stereo not drawn)	-1	-6	-1	0
Cc1csc(NC(=O)CSc2nnc(-c3ccccc3O)n2-c2ccccc2)n1	57*	-1	-1	0
N#C/C(=C\c1ccc(O)c(O)c1)C(=O)c1ccc(O)c(O)c1	5	86*	0	0
COc1ccc(CN2CCN(C(=O)c3ccc(F)cc3)CC2)c(OC)c1	-3	48	-1	0
SMILES	TEAD-YAP block	MITF inh	GPR151 activ	FBW7 activator
CC(C)=CCN1CCc2nnc(CNC(=O)c3ccccn3)n2CC1	0	3	0	0
Cc1ccc2nc(-c3ccc(O)cc3)[nH]c2c1	44*	9	-11	0
CC(C)N(C(=O)CO[C@@H]1[C@H]2OC(C)(C)O[C@H]2O[C@@H]1C1COC(C)(C)O1)c1ccccc1 (stereo partly drawn)	1	2	-1	0
O=C1CCCN1CCn1cnc2c(NCc3nc4ccccc4[nH]3)nc(Nc3ccncn3)nc21	-9	6	0	0
CC(=O)Nc1nc(-c2ccc3c(c2)CCN3C(C)=O)c(C)s1	53*	-12	-1	1
COc1ccc(/C=N/NC(=O)c2cc(O)c(O)c(O)c2)cc1Cn1cc([N+](=O)[O-])cn1	-4	73*	2	0
CN1C2OC(C3OC4C(O3)N(C)S(=O)(=O)N4C)OC2N(C)S1(=O)=O (stereo not drawn)	-4	7	0	0

High-throughput results (PubChem BioAssay)
